# Measured values from PubChem BioAssay AID2685 (National Center for Advancing Translational Sciences (NCATS), 2010).
# Hit rate of the full screen: of about 320,000 compounds, about 2,100 (0.66%) were called active. About 53% were inconclusive and are not listed. Calls follow the shape of the dose curve; as a rule, active = well fitted inhibition curve with a large enough effect in the signal ratio, with a control signal flat (not every such curve was filed as active); inconclusive = small, poorly fitted or top-dose-only effect, or effect the other way, or a change in a side signal; inactive = flat fitted curve, though single readings scatter; the % refers to the signal ratio. The entries come from a sample that favours actives as a whole.
# Assay: qHTS Assay for Lipid Storage Modulators in Drosophila S3 Cells;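 as to cell number change: cells counted by Cell Tracker Red CMTPX staining in the red channel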; as to lipid storage change, negative = inhibition: % is scaled to controls: 0 for no effect and ±100 for the full control effect
# Settings: BODIPY lipid droplet fluorescence, 18-24 h, cells fed with added oleic acid; cell number change: measured here: cell count max response; series mostly up to 46.1 µM; lipid storage change, negative = inhibition: at the top concentration
# In short: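 Laser-scanning cytometry quantifies lipid droplet accumulation (500–530 nm total intensity; droplet/cell object ratio) in oleic acid-fed (400 uM added) Drosophila S3 cells treated with a concentration series. 20 uM Triacsin C defined 100% inhibition.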
# Potency is read from the fitted curve at half-maximal effect.
SMILES,"lipid storage change, negative = inhibition",cell number change [%],outcome,Potency
O=C(CNC(=O)c1ccco1)N=Nc1c(O)[nH]c2ccc([N+](=O)[O-])cc12,,26.6,,1.03 µM (active)
CC1(C)CC(=O)C(C=NCCN2CCN(CCc3ccccc3)CC2)=C(O)C1,1.55% (inactive),,,
COc1ccc(NC(=O)[C@@H](NC(=O)c2ccccc2)C(C)C)cc1S(=O)(=O)N1CCCCC1,-1.46% (inactive),-2.25,,
CCOc1cccc(OCCn2cnc3ccccc3c2=O)c1,5.79% (inactive),10.8,,
Cc1cc(C)n2c(SCc3c(C)noc3C)nnc2n1,,2.46,inactive,
CC1=C(C(=O)Nc2ccc(C)cc2)C(c2ccc(N(C)C)cc2)NC(=O)N1 (configuration not stated),,-1.82,inactive,
CCCN=CC1=C(O)CC(c2ccccc2)CC1=O (configuration not stated),2.06% (inactive),5.05,,
O=C(NC1CCS(=O)(=O)C1)c1cccc(Br)c1 (configuration not stated),-8.87% (inactive),-19.9,,
COC(=O)c1ccccc1NC(=O)C1CCCO1 (configuration not stated),5.7% (inactive),-0.0238,,
Cc1ccc(-n2nc3c(=O)n(CC(=O)NCCc4ccc(Cl)cc4)nc(C)c3c2C)cc1,12.1% (inactive),-10.8,,
O=C(N[C@H]1CC1c1ccccc1)c1ccc([N+](=O)[O-])cc1 (some centres not stated),,-1.22,inactive,
COCCNC(=O)Cn1nc(-c2ccccc2C)ccc1=O,-4.82% (inactive),8.76,,
CC(=O)c1ccc(NC(=O)CSc2nnc(C3CC3)n2C)cc1,,24.2,,1.84 µM (active)
COc1ccc(/C=N/n2cnc3c(sc(=S)n3-c3ccccc3)c2=O)cc1,,19.1,inactive,
Cc1ccc(C(CNC(=O)Nc2ccccc2)N2CCN(C)CC2)cc1 (configuration not stated),,20.2,,7.31 µM (active)
Cc1ccc2nc3c(cc(C(=O)NCC4CCCO4)n3C)c(=O)n2c1 (configuration not stated),5.2% (inactive),19.4,,
Cc1cccc(C(=O)Nc2nnc(S(=O)(=O)N3CCOCC3)s2)c1,-27.6% (inactive),-0.612,,
COc1ccc(CNC(=O)CN2C(=O)NC3(CCCCCC3)C2=O)cc1OC,-22.1% (inactive),-8.33,,
COc1cc(C=O)ccc1OCC(=O)Nc1ccccc1N1CCOCC1,,-24.3,,2.59 µM (active)
Cc1cc(C)cc(NC(=O)c2sc3nc4n(c(=O)c3c2C)CCC4)c1,,-23.1,,18.4 µM (active)
CC(C)(C)C(=O)C1=C(O)C(=O)N(Cc2ccccc2)C1c1ccccc1F (configuration not stated),19.2% (inactive),0.73,,
COCCCn1c(-c2ccc(OC)cc2)nc2nc3ccccc3nc21,,5.75,inactive,
CC1(C)CC(=O)N(c2ccc(C#N)cc2)C(=O)C1,2.37% (inactive),-0.525,,
Nc1c(C(=O)NCC2CCCO2)sc2nc3c(c(-c4ccco4)c12)CC/C3=C\c1ccco1 (configuration not stated),,3.45,,8.2 µM (active)
